# According to PubChem BioAssay (NCI):
# The panel holds about 83,000 compounds, 20% with a hit somewhere; the sample as a whole holds those more often.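 Cell lines were cultured in 96-well plates, exposed to a single compound concentration, and assessed for percent growth 48 hours later.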 A number with no mark means an inactive call. Calls of active or inactive are those of the source. The calls were made as follows: active = growth percent below 10; inactive = the rest.
# How the values were obtained:
# Assay in all cases: NCI-60 one-dose screen, 48 h (100 = growth as untreated, 0 = no growth, -100 = all killed)
# Details in all cases: 10 µM unless noted
# SR leukemia = system: SR leukemia
# RPMI-8226 leukemia = system: RPMI-8226 leukemia
# OVCAR-8 ovarian = system: OVCAR-8 ovarian
# OVCAR-5 ovarian = system: OVCAR-5 ovarian
# OVCAR-4 ovarian = system: OVCAR-4 ovarian
# SK-OV-3 ovarian = system: SK-OV-3 ovarian
# IGROV1 ovarian = system: IGROV1 ovarian
# OVCAR-3 ovarian = system: OVCAR-3 ovarian
# HS 578T breast = system: HS 578T breast
# NCI/ADR-RES ovarian = system: NCI/ADR-RES ovarian
# T-47D breast = system: T-47D breast
# BT-549 breast = system: BT-549 breast
# MDA-MB-435 melanoma = system: MDA-MB-435 melanoma
# SW-620 colon = system: SW-620 colon
# MCF7 breast = system: MCF7 breast
# HCT-116 colon = system: HCT-116 colon
# HCC-2998 colon = system: HCC-2998 colon
# KM12 colon = system: KM12 colon
SMILES,growth (SR leukemia),growth (RPMI-8226 leukemia),growth (OVCAR-8 ovarian) [%],growth (OVCAR-5 ovarian) [%],growth (OVCAR-4 ovarian) [%],growth (SK-OV-3 ovarian) [%],growth (IGROV1 ovarian) [%],growth (OVCAR-3 ovarian),growth (HS 578T breast) [%],growth (NCI/ADR-RES ovarian) [%],growth (T-47D breast) [%],growth (BT-549 breast) [%],growth (MDA-MB-435 melanoma) [%],growth (SW-620 colon) [%],growth (MCF7 breast),growth (HCT-116 colon),growth (HCC-2998 colon) [%],growth (KM12 colon) [%]
Cn1c(=O)c2c(ncn2CC[N+](C)(C)C)n(C)c1=O,94.7%,104%,105,105,105,99.4,102,105%,110,102,88.8,115,104,106,99.9%,100%,102,105
Cn1c2ccccc2c2c3c(c4c5ccccc5[nH]c4c21)C(=O)N(N)C3=O,5.54% (active),57.2%,66.7,89.3,73,74,72.7,69.6%,79.5,71.6,30.9,46.6,57.9,44.7,23.9%,40.7%,74.4,62.8
CN(CC(=O)N(Cc1ccc(C2CCCCC2)cc1)c1ccc(C(=O)NO)cc1)S(=O)(=O)c1c(F)c(F)c(F)c(F)c1F,-4.55% (active),62.8%,49.8,104,84.4,111,28.6,81.7%,91.6,90.2,11.2,93,99.1,20.1,24.9%,75.6%,84.2,99.4
Oc1c(Cl)cc(Cl)cc1CNc1nccnn1,93.5%,105%,108,101,106,107,96.3,92.1%,114,98.5,105,105,99.3,102,99.2%,98.1%,98.6,93.1
CCN(CC)C12CCCCC1(C)C(C#N)(C#N)C(C#N)=C(N)O2 (stereo unspecified),92.7%,125%,93.4,101,100,110,111,98.3%,120,101,98.8,103,96.8,109,105%,100%,96.3,106
CCOC(=O)c1c2c(n3ccc(NC(=O)CCN(CC)CC)cc13)C(=O)c1ncccc1C2=O,-2.86% (active),51.2%,57.4,90.5,63.8,36.2,47.3,74.7%,60.8,60.2,55.9,75.9,32.7,49.3,-8.59% (active),49.3%,83.1,63.5
Cn1c2ccccc2c2c3c(c4c5ccccc5n(CCCCCC#N)c4c21)C(=O)N(O)C3=O,1.39% (active),0.134% (active),27.5,12.8,28.4,37.1,27.6,6.92% (active),13,12.2,17.4,18.5,20.9,14,7.79% (active),-19.4% (active),25.3,16.6
